CHX counter – Cycloheximide Counterscreen for Small Molecule Inhibitors of Shiga Toxin; cell reporter, cycloheximide protein synthesis inhibition counterscreen; max response, %; 12% of 300,000 active; in the data active means max response mostly above about 13%, no sharp cut-off; inactive means mostly below about 14%; further: read at 38.3 µM for the half of the compounds with a filed dose; 0% is about no effect
Vaccinia Venus – qHTS for Stage-Specific Inhibitors of Vaccinia Orthopoxvirus: Venus Reporter Primary qHTS | Vaccinia virus Venus reporter expression, fluorescence | Potency, µM (titrated, usually from 36.5 µM), without a hit: top-dose activity change, negative = inhibition, most hits filed as inhibitors | 0.46% of 330,000 active | AID 720580, 2013; calls by dose curve; tested in A549 cells; further: potency means the concentration at half of the fitted maximal effect; on the % scale 0 is the no-effect control and ±100 the full control effect; nearly all actives have a fitted effect of over 30% in size
MARV entry inh – qHTS for inhibitors of binding or entry into cells for Marburg Virus. Marburg virus pseudotyped entry inhibition, cell reporter. Potency, µM (titrated, usually from 37.8 µM), for inactives: top-dose activity change, negative = inhibition, most hits filed as inhibitors. 1.8% of 300,000 active. AID 540276, 2011; calls by dose curve; tested in HEK293 cells; further: potency means the concentration at half of the fitted maximal effect; on the % scale 0 is the no-effect control and ±100 the full control effect
LASV entry inh – qHTS for Inhibitors of binding or entry into cells for Lassa Virus; Lassa virus pseudotype entry inhibition, cell reporter; 1.2% of 300,000 active; Potency, µM (top dose mostly 37.9 µM), for inactives: at the top dose activity change, negative = inhibition, hits mostly inhibitors; calls by dose curve; tested in HEK293 cells; further: potency means the concentration at half of the fitted maximal effect; on the % scale 0 is the no-effect control and ±100 the full control effect; nearly all actives have a fitted effect of over 50% in size
Shiga inhibitor – A qHTS for Small Molecule Inhibitors of Shiga Toxin; Vero cells, Shiga toxin protein synthesis inhibition reporter; AID 2315, 2010; 9.2% of 290,000 active; inhibition, % at 38.7 µM; in the data active means inhibition mostly above about 28%, no sharp cut-off; inactive means mostly below about 43%; further: 0% is about no effect
Vaccinia mCherry – qHTS for Stage-Specific Inhibitors of Vaccinia Orthopoxvirus: mCherry Reporter Primary qHTS. Vaccinia virus mCherry reporter infection, fluorescence. Potency, µM (top dose mostly 36.5 µM), for the others: at the top dose activity change, negative = inhibition, usual class: inhibitors. 0.63% of 310,000 active. AID 720579, 2013; calls by dose curve; tested in A549 cells; further: potency means the concentration at half of the fitted maximal effect; on the % scale 0 is the no-effect control and ±100 the full control effect; nearly all actives have a fitted effect of over 35% in size
Active calls of the source: *; i = inactive; ? = inconclusive; . = no result shown; ! = not confirmed by another sample; [ ] = dose if it differs, or a comment. Shown is part of a subset that was picked to be rich in hits.

SMILES	CHX counter	Vaccinia Venus	MARV entry inh	LASV entry inh	Shiga inhibitor	Vaccinia mCherry
C=CCc1ccc(OC)cc1	.	4µM*!	.	.	.	2.2µM*!
CN1CCC2(CC1)N=C(c1ccc(F)cc1)C(=S)N2	2	-14%	?	.	7	-8%
O=C(Nc1ccc(N2CCCC2)cc1)c1cccc(-c2cc3ccccc3oc2=O)c1	8	-4%	?	?	14	i
CCOC(=O)c1ccc(NC(=O)Nc2c[nH]c(=O)[nH]c2=O)cc1	.	-6%	.	5%[46.1 µM]	.	-9%
C/C(O)=C\c1nc2ccccc2oc1=O	25*	-3%	10%	0%	47*	-16%
COc1ccccc1[C@H]1/C(=C(\O)c2ccc(C)cc2)C(=O)C(=O)N1Cc1ccco1	.	.	-1%[46.1 µM]	.	.	.
CCN(C(=O)COC(=O)c1cccnc1Nc1cccc(C(F)(F)F)c1)C1CCS(=O)(=O)C1 (stereo not drawn)	42*	-7%	-2%	-13%	51*	-12%
CCS(=O)(=O)Nc1ccc(C2=NN(S(=O)(=O)CC)C(c3cccs3)C2)cc1 (stereo not drawn)	-7	.	.	.	20	.
CSc1ncc(Cl)c(C(=O)Nc2c(C(=O)c3ccc(Cl)cc3)oc3ccccc23)n1	.	2%	22%[46.1 µM]	26%[46.1 µM]	.	-13%
CCOC(=O)N1CCN(Cc2ccc3c(c2)CN(C(=O)c2ccc4ncccc4c2)CCO3)CC1	.	-23%	.	.	.	-21%
O=C(Nc1nnc(C2CCCO2)s1)c1ccc(Br)cc1 (stereo not drawn)	20*	.	20%	?	26	.
CN(C)CC(C)(O)c1ccc2c(c1)CN(Cc1cccn1-c1ncccn1)CCO2 (stereo not drawn)	.	4%	.	.	.	-6%
CC(=O)Oc1ccc2ccc(=O)oc2c1	0	0.0025µM*	.	.	-4	100µM*
C=C(C)CSc1cc(C)nc2c(-c3ccccc3)c(C)nn12	36*	.	.	.	34	.
COc1ccc(/C=C(\NC(=O)c2ccc(C)cc2)C(=O)Nc2ccc(C(=O)O)cc2)cc1	31*	-9%	-9%	3%	26	-9%
COc1ccc(C/C(C)=N/NC(=S)Nc2ccc(C(C)C)cc2)cc1	10	-11%	?	?	-7	i
O=C(/C=C/c1cccc([N+](=O)[O-])c1)OCC1CCCO1 (stereo not drawn)	11*	.	.	.	26*	.
COC(=O)C1=C(C)NC(=O)NC1c1ccccc1 (stereo not drawn)	-1	.	16%	0%	10	.
O=C1CNC(=S)N1c1nc(-c2ccccc2)cs1	23*	-20%	?	8%	39*	i
CCOc1cc(CNc2ccc(O)cc2)ccc1OCc1ccc(Cl)cc1Cl	26*	-1%	-11%	?	51*	i
COc1ccc(OCCN2CCC(C(=O)NC(c3ccc(F)cc3)c3ccc4ccccc4n3)CC2)cc1 (stereo not drawn)	.	-5%	.	.	.	i
Cc1ccccc1N1CC(O)(c2ccccc2)[N+]2=C1SCC2 (stereo not drawn)	-3	-3%	?	-1%	-3	-10%
O=C(Nc1cc(F)ccc1F)c1cnn2c1NC(=C1CC1)C=C2C(F)F	.	-7%	.	.	.	-4%
Cc1ccc(Nc2c(N)c(=O)oc3ccccc23)cc1	22*	.	?	?	57*	.
Cc1cccc(NN=C2c3ccccc3-c3ccccc32)c1	16	-8%	-1%	18%	17	-10%
SMILES	CHX counter	Vaccinia Venus	MARV entry inh	LASV entry inh	Shiga inhibitor	Vaccinia mCherry
O=C(O)CSc1nc2ccccc2o1	30*	.	?	12%	78	.
COc1cc2cc(CN(Cc3nnnn3C3CCCC3)C3CCCC3)c(=O)[nH]c2cc1OC	-3	.	.	.	-4	.
C/C(=N\NC(=O)Cc1c(F)cccc1Cl)c1cccnc1	11	-7%	13%[46.1 µM]	0%[46.1 µM]	24	i
CN(C)C(=O)c1ccc(N=Nc2c(O)c3ccccc3[nH]c2=O)cc1	.	-6%	?	?	.	?
Cc1cc(C)c2c(-n3cccc3)c(C(=O)NCCc3ccc(Cl)cc3)sc2n1	.	-18%	?	13%[46.1 µM]	.	-14%
Cc1cccc(-n2ncc3c(NCc4ccc5c(c4)OCO5)ncnc32)c1	18*	.	3%	2%	97*	.
Nc1c(-c2ccc3c(c2)OCCO3)oc2ccccc2c1=O	33*	-17%	?	-20%	70*	-21%
COc1ccc(-c2nnc3ccc(SCC(=O)NCC4CCCO4)nn23)cc1 (stereo not drawn)	-2	.	1%	5%	-6	.
COCCn1c(C)cc(C(=O)CSc2n[nH]c(N)n2)c1C	13*	0%	4%	6%	-1	-10%
O=C(NCCc1ccc(C(F)(F)F)cc1)C1COc2ccccc2O1 (stereo not drawn)	42*	-11%	4%	11%	112*	-7%
Cc1cccc(NC(=O)/C(C#N)=C/c2ccco2)c1	.	5%	.	?	.	-5%
CCOc1ccc(NC(c2ccccc2)P(=O)(OC)OC)cc1 (stereo not drawn)	12	.	.	.	26*	.
COc1ccc2cc3cc(C(=O)N4CCCC(C)C4)oc3nc2c1 (stereo not drawn)	38*	.	.	.	82*	.
Cc1ccc(-c2cc(C(=O)N3CCCCC3)c3ccccc3n2)cc1C	23*	.	.	.	33	.
O=C(/C=C/c1c(Cl)nc2ccccn12)N1CCCCC1	39*	0%	-5%[46.1 µM]	2%	49	-3%
Cc1ccc(S(=O)(=O)N2CCC(c3nc(-c4cccs4)nc4ccccc34)CC2)cc1	.	-15%	.	.	.	-11%
O=C(COc1ccccc1Br)NCc1ccccn1	29*	.	?	26%	64*	.
Cc1ccc(-c2csc(NC(=S)NC(=O)/C=C/c3ccco3)n2)cc1	12	.	?	?	33	.
COc1cc(/C=N\n2cnnc2)ccc1OCC(=O)Nc1ccc(C)cc1	-2	-15%	-19%	-14%	16	i
COc1ccc(C(=O)CSc2nc(N)nc(SC)c2C#N)cc1	3	.	-10%	-3%	5	.
CCOc1cc(CNC(=O)Cn2c(-c3cccs3)cc3cc(F)ccc32)ccc1OC	.	-17%	.	-4%[46.1 µM]	.	-11%
O=C(NC(=S)Nc1ccc(Br)cn1)c1cccnc1	28*	10%	5%[46.1 µM]	-2%[46.1 µM]	30	4%
Cc1cc(C(=O)CSc2ccc(F)cc2)cc(C)c1OC(=S)N(C)C	58*	0%	?	?	146*	.
COc1cc(C(=O)Nc2ccc(NC(=O)c3ccco3)nc2)cc(OC)c1OC	-3	-11%	-1%[46.1 µM]	?	-12	-20%
COc1cccc(NC(=O)Nc2cc(NC(=O)Nc3cccc(OC)c3)c(C)nc2C)c1	6	-6%	14%	23%	-5	-15%

Compound activity from PubChem.
